Compound activity: PubChem, several laboratories
Sampled rows, rich in hits. Any-hit rate of the full collection: about 2.3%.
LGR2 inh: inhibitors of bursicon-induced LGR2 CRE-luciferase signal, primary screen, cell-based, HEK293, CRE-luciferase reporter, bursicon stimulation; Drosophila bursicon receptor LGR2 (rickets); bursicon-stimulated, 4 h; inhibition, % at 9.99 µM; hit rate 0.35% among 380,000; AID 720647, 2013;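 active means drop in luminescence signal, shown as inhibition above about 50% in the replicate tests, limit read from the data, passing the limit was not always enough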;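 further: agonist challenge used bursicon conditioned medium at about half maximal strength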
HSP90 inh: HSP90 inhibitors, primary screen, cell lysate, luminescence; inhibition, % at 5.6 µM; Heat shock protein HSP 90 (rabbit reticulocyte lysate; luciferase refolding); AID 1789, 2009; hit rate 0.91% among 290,000; Rabbit reticulocyte lysate, luciferase refolding luminescence, 3 h;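 active means inhibition above the screen-wide mean plus 3 SD, computed separately per campaign, cut at about 16% in these data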;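 further: 0% = DMSO wells and 100% = 60 µM geldanamycin wells; inhibitors lower the luminescence because luciferase stays unfolded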
SENP8 block-1: SENP8 protease inhibitors, primary screen, biochemical, luminescence | Sentrin-specific protease 8 (Homo sapiens), Q96LD8 | hit rate 1.2% among 330,000 | inhibition, % at 10 µM | purified SENP8, Z-RLRGG-aminoluciferin cleavage; in the data active means inhibition above about 50%
Target sequence (Q96LD8 whole entry, looked up): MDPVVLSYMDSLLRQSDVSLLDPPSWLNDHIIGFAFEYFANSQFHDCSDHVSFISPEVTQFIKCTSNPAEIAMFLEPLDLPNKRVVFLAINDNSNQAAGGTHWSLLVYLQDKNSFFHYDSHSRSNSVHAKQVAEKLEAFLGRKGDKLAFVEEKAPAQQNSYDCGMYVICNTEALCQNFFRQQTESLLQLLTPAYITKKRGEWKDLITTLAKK
SENP6 block: SENP6 protease inhibitors, primary screen, biochemical, luminescence, uHTS. Sentrin-specific protease 6 (Homo sapiens), Q9GZR1. Recombinant SENP6 catalytic domain, aminoluciferin luminescence. inhibition, % at 10 µM. hit rate 1.8% among 330,000. AID 2599, 2010;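 active means inhibition above about 50% at the single tested dose, limit read from the data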;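 further: plate controls were DMSO wells with enzyme for no effect and DMSO wells lacking enzyme for full effect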
SENP7 block: SENP7 protease inhibitors, primary screen, biochemical, luminescence, uHTS; Sentrin-specific protease 7 (Homo sapiens), Q9BQF6; recombinant SENP7, Z-RLRGG-aminoluciferin luminescence, 40 min; inhibition, % at 5 µM; hit rate 1.5% among 330,000; AID 434973, 2010;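 active means inhibition above about 50% at the single test dose, limit read from the data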;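 further: plate controls were DMSO with enzyme for no effect and no enzyme buffer wells for full effect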
Target sequence (Q9BQF6 706-1050 limits assumed): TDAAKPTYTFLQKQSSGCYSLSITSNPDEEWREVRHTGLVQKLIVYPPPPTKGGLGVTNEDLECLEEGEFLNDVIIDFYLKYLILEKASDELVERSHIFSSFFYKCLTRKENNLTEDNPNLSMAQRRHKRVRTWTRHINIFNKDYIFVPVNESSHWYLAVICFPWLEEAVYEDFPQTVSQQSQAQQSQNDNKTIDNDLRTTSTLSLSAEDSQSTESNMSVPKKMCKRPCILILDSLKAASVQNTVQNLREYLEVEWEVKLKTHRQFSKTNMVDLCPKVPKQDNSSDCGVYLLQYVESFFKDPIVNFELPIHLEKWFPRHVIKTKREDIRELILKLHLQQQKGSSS
SENP8 block-2: human SENP8 protease inhibitors, primary screen, biochemical, fluorescence, Nedd8 protein substrate, uHTS; recombinant SENP8; Sentrin-specific protease 8 (Homo sapiens), Q96LD8; inhibition, % at 20 µM; hit rate 0.64% among 360,000; in the data active means inhibition mostly above about 40%, no sharp cut-off; inactive means mostly below about 27%
SENP8 inh conf: human SENP8 protease inhibitors, confirmation, biochemical, Nedd8 protein substrate, single concentration. AID 624319, 2012. shares compounds with SENP8 block-2. inhibition, % at 25 µM. purified SENP8, Nedd8-AMC/pro-Nedd8 cleavage fluorescence, 30 min. hit rate 15% among 1,400; in the data active means inhibition mostly above about 39%, no sharp cut-off; inactive means mostly below about 34%
The depositor's hits bear a star; . = not tested or not shown.

SMILES	LGR2 inh	HSP90 inh	SENP8 block-1	SENP6 block	SENP7 block	SENP8 block-2	SENP8 inh conf
c1ccc(Nc2ccccc2)cc1	-7	.	-4	-1	6	9	.
O=C(NC(CSSCC(NC(=O)c1ccccc1)C(=O)O)C(=O)O)c1ccccc1 (stereo not drawn)	-12	-3	-12	-14	9	63*	11
COc1ccc(CNC(=O)[C@H](Cc2ccccc2)NC(=O)C2CCN(C(=O)[C@H](C)N)CC2)cc1	.	-3	-1	-4	-4	51*	9
CC(C)C#Cc1ccc2c(c1)O[C@@H](CN(C)C(=O)NC(C)C)[C@H](C)CN([C@@H](C)CO)S2(=O)=O	14	.	.	.	.	.	.
COc1ccc(C2C(C(C)=O)=C(O)C(=O)N2C)c(OC)c1 (stereo not drawn)	.	0	-3	-5	10	42*	26
Cc1cc2nn(-c3ccc(Cl)cc3)nc2cc1N	6	1	9	9	4	-289	.
Nc1ccc(N=Nc2ccccc2)c2ccccc12	-6	1	-8	-3	11	24	.
COc1ccc(NC(=O)N(C)C[C@H]2Oc3ccc(NC(=O)Cn4cnnn4)cc3CC(=O)N([C@H](C)CO)C[C@@H]2C)cc1	-2	.	.	.	.	.	.
CCOC(=O)COc1ccc(/C=C2/SC(=Nc3ccccc3)N(Cc3cccnc3)C2=O)cc1OC	.	0	-1	-2	8	43*	19
C=CCNc1nc2c3ccccc3n(C(C)=O)c2s1	7	0	-2	1	2	51*	34
O=C(C[C@H]1CC[C@@H]2[C@H](COC[C@@H](O)CN2C(=O)Nc2ccc(F)cc2)O1)NCCCN1CCOCC1	-5	.	.	.	.	.	.
COC(=O)CCCC1=CC2=CC(=O)C(C)(OC(=O)c3cccs3)C(=O)C2=CN1CCN1CCOCC1 (stereo not drawn)	0	.	7	19	6	51*	55*
CC1(C)CC(=O)c2c(O)cc(O)cc2O1	.	0	2	-8	4	11	.
CCOC(=O)C(=CNNc1ccccc1)C(=O)OCC	1	2	0	-10	4	45*	20
COc1ccccc1OCCCCN1CCN(c2ccccc2OC)CC1	.	-1	-7	-25	-5	48*	9
COc1ccc(NC2CCCN(C(=O)CSc3ccccn3)C2)cc1OC (stereo not drawn)	-5	-3	4	-7	6	28*	33
C[C@@H]1CN([C@@H](C)CO)C(=O)c2cc(-c3ccccc3)cnc2O[C@@H]1CN(C)Cc1ccccc1	7	.	.	.	.	.	.
CCCC(=O)Nc1ccc2c(c1)C(=O)N(C)C[C@@H](OC)[C@@H](C)CN(C(=O)CN(C)C)[C@H](C)CO2	14	.	.	.	.	.	.
O=C(O)C[C@@H]1C=C[C@@H](NC(=O)c2ccccc2F)[C@H](CO)O1	9	.	.	.	.	.	.
C[C@@H]1CN([C@@H](C)CO)C(=O)c2cc(NC(=O)Nc3cccc4ccccc34)ccc2O[C@@H](C)CCCCO[C@H]1CN(C)S(=O)(=O)c1ccc(F)cc1	6	.	.	.	.	.	.
O=C(Nc1ccc2c(c1)[C@H]1C[C@H](CC(=O)N3CCCCC3)O[C@H](CO)[C@H]1O2)c1ccc2c(c1)OCO2	-11	.	.	.	.	.	.
CCCC(=O)Nc1ccc2c(c1)OC[C@H](C)N(Cc1cccc(F)c1)C[C@H](C)[C@@H](OC)CN(C)C2=O	12	.	.	.	.	.	.
COc1ccc(Nc2nc(NN)nc(C)c2[N+](=O)[O-])cc1	-18	3	1	-5	6	60*	14
CO[C@H]1CN(C)C(=O)c2ccc(NC(C)=O)cc2OC[C@@H](C)N(Cc2ccc(F)cc2)C[C@@H]1C	-4	.	.	.	.	.	.
NC(=S)N=Nc1c(O)[nH]c2ccccc12	-15	1	2	4	-1	17	.
SMILES	LGR2 inh	HSP90 inh	SENP8 block-1	SENP6 block	SENP7 block	SENP8 block-2	SENP8 inh conf
O=C(COc1ccccc1)N1CCN(C(=O)c2cccc(F)c2)CC1	.	-4	2	-12	8	41*	36
Cc1c(C#N)c(O)n(C)c(=O)c1N=Nc1ccc(S(N)(=O)=O)cc1	-17	4	.	.	.	49*	18
C/C(=C\C(=O)c1cccnc1)Nc1ccc(O)cc1	.	6	1	-7	11	84*	16
N#C/C(=C\c1ccc(O)c([N+](=O)[O-])c1)c1nc2ccccc2s1	-16	3	.	.	.	54*	42*
O=[N+]([O-])c1cc(S(=O)(=O)N2CCCC2)ccc1N/N=C/c1ccncc1	2	3	0	0	8	47*	20
O=C(Nc1nc(-c2ccco2)c(-c2ccco2)s1)c1cnccn1	9	.	-10	-115	-21	.	.
O=C(C[C@@H]1CC[C@H]2[C@@H](COC[C@H](O)CN2C(=O)c2ccccc2)O1)Nc1ccccc1	11	.	.	.	.	.	.
CC=Cc1ccc2n(c1=O)C[C@H]1[C@H](CO)[C@@H](C(=O)NCCCN(C)C)[C@@H]2N1C(=O)c1ccccc1F (mixture of isomers)	-4	.	.	.	.	.	.
COc1cc(C(=O)Nc2scc(-c3ccc(Br)cc3)c2C(=O)O)cc(OC)c1OC	-3	-5	9	7	5	-151	.
CC(=O)N1[C@H](C(=O)NCc2ccccc2F)[C@@H](CO)[C@@H]2Cn3c(cccc3=O)[C@@H]21	7	.	.	.	.	.	.
Cc1c(N=Nc2c(-c3ccc([N+](=O)[O-])cc3)[nH]n(C(N)=S)c2=O)cccc1[N+](=O)[O-]	35	3	.	.	.	29	.
Cc1ccc(NC(=O)c2ccc(N3CCOCC3)c([N+](=O)[O-])c2)cc1S(=O)(=O)N1CCOCC1	20	3	-3	-3	7	44*	30
COc1ccc(OC)c(S(=O)(=O)Nc2cccc3c(O)cccc23)c1	11	.	1	7	-4	48*	30
O=C(COC(=O)c1ccc([N+](=O)[O-])o1)NCc1ccc2c(c1)OCO2	4	.	6	20	-1	41*	76*
COc1ccc([N+](=O)[O-])cc1NC(=O)C(C)N1CCN(C(=O)c2ccco2)CC1 (stereo not drawn)	-11	-1	0	-13	-9	38*	16
CCOC(=O)c1ccc(NC(=O)CCN2C(=O)C3CC=CCC3C2=O)cc1 (stereo not drawn)	-11	.	2	-2	1	34*	7
